# Results: PubChem BioAssay AID493220 (National Center for Advancing Translational Sciences (NCATS), 2011)
# Inconclusive results are not listed. Active and inactive are the calls of the source. Calls follow the shape of the full dose curve.
# Biological target: Polyunsaturated fatty acid lipoxygenase ALOX15 (Homo sapiens) (UniProt P16050)
# Assay: Inhibitors of 12-hLO (12-human lipoxygenase): 15hLO-1 Cuvette-Based Inhibition Counterscreen Assay for 12hLO Followup Compounds
# Conditions: purified 15hLO-1, UV 234 nm product formation
# Protocol: Human lipoxygenase 15hLO-1 is a member of the closely related lipoxygenase family of enzymes which catalyze the site-specific oxidation of arachidonic acid to various hormone precursor molecules and as such is a candidate for drug development in a variety of disease areas, such as cancer and inflammation. The enzyme activity of 15hLO-1 was determined by a direct measurement of product formation by monitoring the absorbance at 234 nm in a 2 mL cuvette. IC50 values of inhibitors were obtained by measuring the enzymatic rate at a variety of concentrations (Carroll et al, Segraves et al). A purified preparation of human 15hLO-1 was supplied by Professor Ted Holman, University of California, Santa Cruz. This assay was run against 12hLO followup compounds with the goal of identifying selective 12hLO inhibitors. Assay Provider: Holman, T.R., University of California, Santa Cruz Screening Center PI: Austin, Christopher P. Screening Center: NIH Chemical Genomics Center
# For control experiments, 2 mL of substrate buffer (10 uM arachidonic acid / 25 mM HEPES / 0.01% (v/v) Triton X-100, pH 8.0) was aliquoted in a cuvette with a magnetic stir bar. After equilibrium was ensured, an aliquot of inhibitor solvent was added (DMSO), and equilibrium was once again assured. The reaction was started by adding enzyme to the cuvette and the reaction was followed until completed. The inhibition experiments were performed as above, except the actual inhibitory compound was added instead of vehicle. To achieve an IC50, typically 5 concentrations of the inhibitor were studied. If the inhibitor concentration was constant, then five different reaction volumes were used. Step \ Parameter \ Value \ Description 1; UV-Vis; 234 nm; Equilibration 2; Reagent; 2 mL; Substrate buffer 3; UV-Vis; 234 nm; Equilibration 4; Reagent; varies; Compound 5; UV-Vis; 234 nm; Equilibration 6; Reagent; 50-200 nM; Enzyme 12-hLO 7; UV-Vis; 234 nm; Enzymatic reaction Step \ Notes 1; Blank cuvette to air. 2; 10 uM AA, 25 mM HEPES, 0.01% Triton X-100, pH 8. 3; No change in absorbance ensured. 4; Compound vehicle or compound in various concentrations depending on potency. 5; No change in absorbance ensured. 6; Enzyme concentration to achieve reaction rate between 0.02 and 0.04 AU/s. 7; Enzymatic reaction visualized until completion.
# Sequence of Polyunsaturated fatty acid lipoxygenase ALOX15 (Homo sapiens) (P16050 whole entry, looked up): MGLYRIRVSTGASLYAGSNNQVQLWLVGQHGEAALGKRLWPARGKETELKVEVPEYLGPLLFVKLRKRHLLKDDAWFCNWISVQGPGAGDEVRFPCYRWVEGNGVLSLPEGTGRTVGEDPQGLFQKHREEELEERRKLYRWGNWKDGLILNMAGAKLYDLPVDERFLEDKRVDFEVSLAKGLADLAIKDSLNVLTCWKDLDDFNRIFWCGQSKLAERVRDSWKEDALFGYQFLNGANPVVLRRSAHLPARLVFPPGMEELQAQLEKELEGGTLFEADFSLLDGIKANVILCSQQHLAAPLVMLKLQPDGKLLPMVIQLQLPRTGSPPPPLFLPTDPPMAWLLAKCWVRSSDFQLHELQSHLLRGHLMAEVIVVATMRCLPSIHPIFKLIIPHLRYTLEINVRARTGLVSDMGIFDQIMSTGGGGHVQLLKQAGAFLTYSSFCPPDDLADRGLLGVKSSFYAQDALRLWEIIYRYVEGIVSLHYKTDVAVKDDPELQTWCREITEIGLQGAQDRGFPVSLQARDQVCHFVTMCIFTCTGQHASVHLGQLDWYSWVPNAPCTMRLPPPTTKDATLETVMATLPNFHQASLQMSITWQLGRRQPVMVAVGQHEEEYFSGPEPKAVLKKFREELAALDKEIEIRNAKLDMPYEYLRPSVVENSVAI
Compound,Potency,outcome
Cc1oc2c(O)c(O)ccc2c(=O)c1-c1cnn(-c2ccccc2)c1,18.9 µM (active),–
Cc1[nH]nc(-c2ccc(O)cc2O)c1Oc1ccccc1,15.6 µM (active),–
Oc1ccc(C2=Nn3c(nnc3-c3ccco3)SC2)cc1O,39.1 µM (active),–
O=C(Nc1nnc(C2=COCCO2)o1)c1ccc(Cl)cc1,–,inactive
O=C1c2ccccc2NC(c2ccc(Cl)cc2Cl)N1O (stereo not given),37.4 µM (active),–
COc1ccc(/C=C/c2nc(-c3ccccc3O)n[nH]2)cc1,11.2 µM (active),–
COc1ccc(Cc2nc(C(=O)Nc3ccc(OC)cc3)cs2)cc1,8.84 µM (active),–
Cc1ccc(S(=O)(=O)Nc2nc(C)c(NC(=O)Nc3ccc(Cl)cc3Cl)s2)cc1,–,inactive
Oc1ccccc1-c1cc(-c2cccc(F)c2)n[nH]1,4.81 µM (active),–
Oc1ccccc1-c1cc(-c2ccccc2Cl)[nH]n1,1.62 µM (active),–
CC(Oc1ccc(Cl)cc1Cl)C(=O)NC1=NN(c2ccccc2)C(=O)C1 (stereo not given),65 µM (active),–
Oc1ccc(CN2CCCc3ccccc32)c2cccnc12,81.3 µM (active),–
Oc1ccccc1-c1cc(-c2ccc3c(c2)OCCO3)n[nH]1,2.55 µM (active),–
CSCCC(NC(=O)c1ccc(Cl)cc1)C(=O)OCC(=O)Nc1ccc(C#N)cc1 (stereo not given),46.2 µM (active),–
COc1cccc(-c2cnc(NCc3cc(Cl)ccc3O)n2C)c1,32.9 µM (active),–
O=C(NC(=S)Nc1ccccc1N1CCCC1)c1ccc([N+](=O)[O-])cc1,–,inactive
c1ccc(-c2nc(NCc3cccnc3)c3oc4ccccc4c3n2)cc1,31 µM (active),–
COc1ccc(-c2[nH]ncc2-c2ccc(Cl)cc2)c(O)c1,6.81 µM (active),–
O=C(Nc1nnc(-c2ccc(Cl)cc2)o1)c1ccccc1Br,–,inactive
O=C(CSc1n[nH]c(-c2ccccc2)n1)c1ccc(O)c(O)c1,5.77 µM (active),–

Compound,Potency,outcome
COc1ccc(C(Nc2ccccn2)c2c(NC(=O)c3ccco3)sc(C)c2C)cc1 (stereo not given),62.7 µM (active),–
CC1=NN(c2ccc(Cl)cc2)C(=O)C1C(c1ccccc1O)c1c(C)[nH]n(-c2ccc(Cl)cc2)c1=O (stereo not given),20 µM (active),–
O=S(=O)(Nc1ccc(O)c(Sc2nc3ccccc3s2)c1)c1ccc(Cl)cc1,12.6 µM (active),–
CC1=NN(c2ccc(Cl)cc2)C(=O)C1C(c1cccc(O)c1)c1c(C)[nH]n(-c2ccc(Cl)cc2)c1=O (stereo not given),22.8 µM (active),–
N#CC1=C(N)Oc2n[nH]c(-c3cccs3)c2C1C1CCCCC1 (stereo not given),9.33 µM (active),–
Oc1ccc(-c2nc(-c3ccc(O)c(O)c3)cs2)cc1,0.61 µM (active),–
CCCOC(=O)c1ccc(Oc2c(-c3ccc(O)cc3O)n[nH]c2C)cc1,6.81 µM (active),–
CCc1ccc(S(=O)(=O)/N=C2/C=C(Sc3ncn[nH]3)C(=O)c3ccccc32)cc1,9.52 µM (active),–
O=C(Nc1nnc(-c2ccccn2)o1)c1ccc(Br)cc1,–,inactive
CCOC(=O)Cc1cc(=O)n(-c2nc3ccccc3s2)[nH]1,–,inactive
COc1ccc(C(=O)Nc2cc(C(=O)c3ccccc3)c(C)oc2=O)cc1,–,inactive
COc1ccc(NC2=NCC(Cc3ccc(Br)cc3)S2)cc1 (stereo not given),8.89 µM (active),–
Cc1cc(Cl)cc(Cl)c1OCC(=O)NCc1ccco1,88.6 µM (active),–
Cc1ccc(NC(=O)Nc2cccs2)c(Cl)c1,58.8 µM (active),–
Oc1ccc(-c2csc(-c3ccccc3)n2)cc1O,0.67 µM (active),–
Oc1ccc(Cl)cc1-c1cc(-c2ccco2)[nH]n1,2.03 µM (active),–
CSc1ccc(S(=O)(=O)Nc2ccc(S(=O)(=O)Nc3ccc(C)cc3)cc2)cc1,45 µM (active),–
COc1ccc(-c2n[nH]c(C)c2-c2ccc(Cl)cc2)c(O)c1,3.51 µM (active),–
CCCOC(=O)c1ccc(Oc2cn[nH]c2-c2ccc(OC)cc2O)cc1,13.1 µM (active),–
COc1cc(CNc2ccc(N3CCCC3)cc2)ccc1OCc1ccccc1,–,inactive
